How the values were obtained:
[1] = target: Serine/threonine-protein kinase PAK 6 (Homo sapiens) (UniProt Q9NQU5); details: at 1 µM;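 further: values are mean percent inhibition of PAK6 kinase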
[2] = tested on: Tyrosine-protein kinase ABL1 (Homo sapiens), P00519 [E255K]; details: at 0.1 µM
[3] = tested on: Tyrosine-protein kinase ABL1 (Homo sapiens), P00519 [E255K]; details: at 1 µM
[4] = tested on: Tyrosine-protein kinase ABL1 (Homo sapiens), P00519 [H396P]; details: at 0.1 µM
[5] = tested on: Tyrosine-protein kinase ABL1 (Homo sapiens), P00519 [H396P]; details: at 1 µM
[6] = tested on: Tyrosine-protein kinase ABL1 (Homo sapiens), P00519 [M351T]; details: at 0.1 µM
[7] = tested on: Tyrosine-protein kinase ABL1 (Homo sapiens), P00519 [M351T]; details: at 1 µM
[8] = tested on: Tyrosine-protein kinase ABL1 (Homo sapiens), P00519 [Q252H]; details: at 0.1 µM
[9] = tested on: Tyrosine-protein kinase ABL1 (Homo sapiens), P00519 [Q252H]; details: at 1 µM
[10] = tested on: Tyrosine-protein kinase ABL1 (Homo sapiens), P00519 [T315I]; details: at 0.1 µM
[11] = tested on: Tyrosine-protein kinase ABL1 (Homo sapiens), P00519 [T315I]; details: at 1 µM
[12] = tested on: Tyrosine-protein kinase ABL1 (Homo sapiens), P00519 [Y253F]; details: at 0.1 µM
[13] = tested on: Tyrosine-protein kinase ABL1 (Homo sapiens), P00519 [Y253F]; details: at 1 µM
[14] = target: Tyrosine-protein kinase ABL1 (Homo sapiens) (UniProt P00519); details: at 0.1 µM
[15] = target: Tyrosine-protein kinase ABL1 (Homo sapiens) (UniProt P00519); details: at 1 µM
[16] = target: ALK tyrosine kinase receptor (Homo sapiens) (UniProt Q9UM73); details: at 0.1 µM
[17] = target: ALK tyrosine kinase receptor (Homo sapiens) (UniProt Q9UM73); details: at 1 µM
[18] = target: Tyrosine-protein kinase ABL2 (Homo sapiens) (UniProt P42684); details: at 0.1 µM
[19] = target: Tyrosine-protein kinase ABL2 (Homo sapiens) (UniProt P42684); details: at 1 µM
[20] = target: Tyrosine-protein kinase receptor UFO (Homo sapiens) (UniProt P30530); details: at 0.1 µM;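 further: values are mean percent inhibition of AXL from the GSK PKIS screen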
Tyrosine-protein kinase receptor UFO (Homo sapiens), sequence (P30530 whole entry): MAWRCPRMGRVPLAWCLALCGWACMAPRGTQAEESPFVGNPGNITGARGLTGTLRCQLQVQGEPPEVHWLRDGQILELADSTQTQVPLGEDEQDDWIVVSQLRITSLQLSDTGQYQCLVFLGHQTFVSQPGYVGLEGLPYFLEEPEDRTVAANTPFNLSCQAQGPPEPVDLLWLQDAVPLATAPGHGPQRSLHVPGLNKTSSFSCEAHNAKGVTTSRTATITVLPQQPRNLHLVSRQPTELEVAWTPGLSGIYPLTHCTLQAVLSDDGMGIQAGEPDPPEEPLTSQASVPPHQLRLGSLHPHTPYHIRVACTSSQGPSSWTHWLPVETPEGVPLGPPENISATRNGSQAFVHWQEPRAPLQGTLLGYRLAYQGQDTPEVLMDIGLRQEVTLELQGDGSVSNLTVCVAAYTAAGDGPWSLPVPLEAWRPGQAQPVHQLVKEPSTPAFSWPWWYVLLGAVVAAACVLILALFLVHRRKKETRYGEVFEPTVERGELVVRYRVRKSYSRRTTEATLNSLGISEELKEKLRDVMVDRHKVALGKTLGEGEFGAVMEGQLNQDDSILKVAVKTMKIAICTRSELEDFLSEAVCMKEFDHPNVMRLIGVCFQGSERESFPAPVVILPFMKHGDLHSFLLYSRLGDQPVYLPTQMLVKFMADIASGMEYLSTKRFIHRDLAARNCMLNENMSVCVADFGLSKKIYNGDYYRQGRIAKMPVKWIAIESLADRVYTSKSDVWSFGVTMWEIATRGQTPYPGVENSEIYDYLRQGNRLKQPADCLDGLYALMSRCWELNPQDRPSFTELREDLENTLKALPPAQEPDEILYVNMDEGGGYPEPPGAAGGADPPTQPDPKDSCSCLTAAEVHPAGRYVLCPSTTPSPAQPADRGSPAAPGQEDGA

Serine/threonine-protein kinase PAK 6 (Homo sapiens), sequence (Q9NQU5 whole entry, looked up): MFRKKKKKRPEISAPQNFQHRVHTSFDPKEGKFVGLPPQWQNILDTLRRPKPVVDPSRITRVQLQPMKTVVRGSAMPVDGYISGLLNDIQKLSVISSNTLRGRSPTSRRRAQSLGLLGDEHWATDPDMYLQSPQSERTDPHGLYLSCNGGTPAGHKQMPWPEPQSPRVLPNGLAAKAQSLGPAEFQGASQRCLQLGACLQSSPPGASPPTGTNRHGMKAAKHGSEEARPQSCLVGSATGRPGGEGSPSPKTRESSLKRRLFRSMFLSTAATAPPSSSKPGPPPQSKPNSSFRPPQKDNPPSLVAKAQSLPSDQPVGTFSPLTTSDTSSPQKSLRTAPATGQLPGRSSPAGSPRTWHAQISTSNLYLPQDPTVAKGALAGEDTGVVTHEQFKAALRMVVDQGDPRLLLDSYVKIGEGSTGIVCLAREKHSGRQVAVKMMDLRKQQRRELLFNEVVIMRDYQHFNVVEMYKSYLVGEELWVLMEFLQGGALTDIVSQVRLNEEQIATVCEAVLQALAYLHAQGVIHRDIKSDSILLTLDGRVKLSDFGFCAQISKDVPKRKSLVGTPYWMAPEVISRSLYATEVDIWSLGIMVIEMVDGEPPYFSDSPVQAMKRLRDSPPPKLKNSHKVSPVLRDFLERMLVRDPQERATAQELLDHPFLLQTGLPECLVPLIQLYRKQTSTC
Tyrosine-protein kinase ABL2 (Homo sapiens), sequence (P42684 whole entry): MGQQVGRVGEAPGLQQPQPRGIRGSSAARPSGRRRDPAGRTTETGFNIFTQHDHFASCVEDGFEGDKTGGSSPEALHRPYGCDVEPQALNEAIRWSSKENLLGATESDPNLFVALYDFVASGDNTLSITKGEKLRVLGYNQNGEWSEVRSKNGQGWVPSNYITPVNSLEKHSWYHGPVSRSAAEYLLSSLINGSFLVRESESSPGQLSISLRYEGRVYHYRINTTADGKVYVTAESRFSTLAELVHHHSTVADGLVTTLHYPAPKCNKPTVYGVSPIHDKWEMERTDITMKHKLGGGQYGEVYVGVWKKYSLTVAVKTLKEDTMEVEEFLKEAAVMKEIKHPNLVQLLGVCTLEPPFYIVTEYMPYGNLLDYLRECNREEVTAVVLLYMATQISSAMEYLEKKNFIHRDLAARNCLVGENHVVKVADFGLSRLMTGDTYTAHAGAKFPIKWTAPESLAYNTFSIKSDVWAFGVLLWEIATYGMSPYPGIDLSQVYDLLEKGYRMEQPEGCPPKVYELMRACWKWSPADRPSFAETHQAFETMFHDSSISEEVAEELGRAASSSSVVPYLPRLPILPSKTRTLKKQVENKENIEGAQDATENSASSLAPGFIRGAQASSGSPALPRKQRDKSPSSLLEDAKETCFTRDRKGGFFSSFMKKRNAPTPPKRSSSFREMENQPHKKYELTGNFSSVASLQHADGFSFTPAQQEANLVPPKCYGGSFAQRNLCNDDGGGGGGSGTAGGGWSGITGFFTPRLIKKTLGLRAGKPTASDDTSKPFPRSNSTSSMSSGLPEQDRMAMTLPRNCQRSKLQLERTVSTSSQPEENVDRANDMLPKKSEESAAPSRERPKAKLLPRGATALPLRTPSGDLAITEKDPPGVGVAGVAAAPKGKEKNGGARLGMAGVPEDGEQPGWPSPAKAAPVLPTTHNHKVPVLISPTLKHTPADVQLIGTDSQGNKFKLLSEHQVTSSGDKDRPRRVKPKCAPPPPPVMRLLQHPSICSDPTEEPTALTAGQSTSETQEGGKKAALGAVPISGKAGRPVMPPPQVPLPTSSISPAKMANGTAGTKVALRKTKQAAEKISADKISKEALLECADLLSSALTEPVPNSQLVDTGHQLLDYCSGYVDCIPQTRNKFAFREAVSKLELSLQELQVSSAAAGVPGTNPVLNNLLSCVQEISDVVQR
ALK tyrosine kinase receptor (Homo sapiens), sequence (Q9UM73 19-1620 limits assumed): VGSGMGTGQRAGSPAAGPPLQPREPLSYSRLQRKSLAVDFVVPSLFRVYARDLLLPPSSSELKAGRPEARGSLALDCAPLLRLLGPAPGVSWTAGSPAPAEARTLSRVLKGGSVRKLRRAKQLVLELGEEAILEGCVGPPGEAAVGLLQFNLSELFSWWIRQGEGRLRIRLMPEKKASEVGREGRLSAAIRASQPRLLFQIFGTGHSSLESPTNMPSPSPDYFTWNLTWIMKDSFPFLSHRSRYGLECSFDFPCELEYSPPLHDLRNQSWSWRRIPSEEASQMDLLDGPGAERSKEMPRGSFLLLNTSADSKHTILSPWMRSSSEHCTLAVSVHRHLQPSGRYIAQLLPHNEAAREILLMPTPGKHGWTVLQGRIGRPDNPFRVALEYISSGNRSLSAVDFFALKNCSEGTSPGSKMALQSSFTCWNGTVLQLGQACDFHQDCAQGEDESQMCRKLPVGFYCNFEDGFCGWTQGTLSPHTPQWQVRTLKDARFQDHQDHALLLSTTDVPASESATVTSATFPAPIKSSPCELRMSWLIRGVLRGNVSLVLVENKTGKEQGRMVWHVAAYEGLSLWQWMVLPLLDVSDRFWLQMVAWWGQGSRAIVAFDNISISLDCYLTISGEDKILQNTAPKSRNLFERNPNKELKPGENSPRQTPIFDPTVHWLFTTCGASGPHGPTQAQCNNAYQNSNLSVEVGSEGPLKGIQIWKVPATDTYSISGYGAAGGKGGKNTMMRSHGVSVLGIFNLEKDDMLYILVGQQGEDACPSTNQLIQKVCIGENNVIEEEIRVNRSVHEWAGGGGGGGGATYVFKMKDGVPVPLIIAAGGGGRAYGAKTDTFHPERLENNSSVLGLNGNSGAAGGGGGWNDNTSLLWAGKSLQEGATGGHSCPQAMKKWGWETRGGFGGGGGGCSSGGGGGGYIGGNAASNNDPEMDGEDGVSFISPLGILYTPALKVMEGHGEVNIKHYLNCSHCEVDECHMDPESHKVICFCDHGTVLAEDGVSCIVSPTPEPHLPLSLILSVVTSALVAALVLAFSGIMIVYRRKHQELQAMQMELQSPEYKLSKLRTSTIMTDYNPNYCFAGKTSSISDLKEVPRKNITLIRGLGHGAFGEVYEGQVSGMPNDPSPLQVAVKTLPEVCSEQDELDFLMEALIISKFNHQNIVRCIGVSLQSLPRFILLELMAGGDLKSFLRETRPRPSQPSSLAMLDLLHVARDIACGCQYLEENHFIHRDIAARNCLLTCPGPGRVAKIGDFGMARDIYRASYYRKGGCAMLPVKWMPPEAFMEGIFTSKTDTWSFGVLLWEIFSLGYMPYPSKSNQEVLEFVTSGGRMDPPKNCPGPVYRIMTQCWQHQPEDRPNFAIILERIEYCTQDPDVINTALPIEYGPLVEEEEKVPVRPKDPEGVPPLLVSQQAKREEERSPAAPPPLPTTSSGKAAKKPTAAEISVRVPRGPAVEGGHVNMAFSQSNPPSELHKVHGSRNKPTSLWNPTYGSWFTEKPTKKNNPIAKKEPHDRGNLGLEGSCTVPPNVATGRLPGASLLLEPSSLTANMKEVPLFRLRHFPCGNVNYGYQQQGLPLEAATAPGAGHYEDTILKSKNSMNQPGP

Row | Structure (SMILES) | inhibition [1] | inhibition [2] | inhibition [3] | inhibition [4] | inhibition [5] | inhibition [6] | inhibition [7] | inhibition [8] | inhibition [9] | inhibition [10] | inhibition [11] | inhibition [12] | inhibition [13] | inhibition [14] | inhibition [15] | inhibition [16] | inhibition [17] | inhibition [18] | inhibition [19] | inhibition [20]
1 | CC(=O)Nc1cccc(C#Cc2cncnc2Nc2ccc(OCc3cccc(F)c3)c(Cl)c2)c1 | -5.42% | -0.36% | 1.79% | 2.77% | 1.25% | 1.83% | 2.92% | 2.53% | 2.16% | 1.92% | 1.79% | 0.83% | 3.28% | 4.43% | 8.55% | 1.96% | 6.45% | 2.39% | 5.22% | 1.64%
2 | Fc1cccc(COc2ccc(Nc3ncnc4sc(-c5ccco5)cc34)cc2Cl)c1 | -3.19% | 3.34% | 3.39% | 3.3% | 5.3% | 0.31% | 1.04% | 3.83% | 2.01% | 1.83% | 2.74% | 3.33% | 3.8% | 4.81% | 8.56% | 3.35% | 4.37% | 4.36% | 7.39% | -6.97%
3 | NS(=O)(=O)c1ccc(N/N=C2\C(=O)Nc3ccc4ncccc4c32)cc1 | 1.45% | 7.3% | 39.2% | 8.88% | 47.7% | 9.67% | 48.9% | 13.3% | 52.4% | 8.91% | 47.1% | 11.6% | 49.8% | 9.91% | 50.2% | 3.06% | 16.1% | 4.85% | 33.7% | 0.46%
4 | CCCN1CCC(c2ccc(Nc3nc(Nc4cc(F)ccc4C(N)=O)c4cc[nH]c4n3)c(OC)c2)CC1 | -7.38% | 4.38% | 6.84% | 4.63% | 8.82% | 1.91% | 7.76% | 3.87% | 9.15% | 3.58% | 19.1% | 3.53% | 8.34% | 1.86% | 8.95% | 97.5% | 86.6% | 2.8% | 5.54% | 17.1%
5 | COC(=O)Nc1nc2ccc(Oc3ccc(NC(=O)Nc4cccc(Cl)c4)cc3)cc2[nH]1 | -1.03% | 3.36% | 8.54% | 15.3% | 40.9% | 37.5% | 56.3% | 35.7% | 59.7% | 23.3% | 42.4% | 7.43% | 22% | 6.59% | 13.3% | 1.45% | 2.26% | 12.3% | 28.8% | -5.74%
6 | COc1ccc(-c2oc3ncnc(N)c3c2-c2ccc(NC(=O)Nc3cc(C(F)(F)F)ccc3F)cc2)cc1 | 11% | 3.15% | 22.9% | 10.3% | 58.2% | 34.6% | 76.4% | 33.6% | 76.2% | 21.9% | 64.3% | 9.77% | 54.4% | 7.54% | 52.3% | 2.32% | 8.5% | 13.6% | 68.1% | 21.3%
7 | CN1CCC(n2cnc(-c3ccc(F)cc3)c2-c2ccnc(Nc3ccccc3)n2)CC1 | -6.61% | 2.58% | 4.56% | 4.83% | 13.6% | 0.84% | 10.2% | 3.66% | 9.15% | 1.45% | 4.98% | 3.47% | 9.91% | 1.69% | 11% | 1.58% | 2.39% | 3.42% | 10.2% | -2.82%
8 | COC(=O)c1sc(-n2cnc3cc(OC)c(OC)cc32)cc1OCc1ccccc1C(F)(F)F | 0.71% | 6.91% | 22.7% | 5.82% | 18.2% | 4.03% | 16.2% | 6.05% | 18.9% | 2.67% | 4.91% | 6.46% | 21.6% | 3.86% | 12.3% | 3.59% | 12.4% | 3.44% | 5.92% | -8.88%
9 | COc1cc(/C=N/Nc2ncnc3[nH]ncc23)ccc1O | 4.44% | 36.5% | 83.4% | 45.9% | 87.6% | 42.9% | 87.9% | 47.9% | 88.3% | 8.14% | 47.4% | 52.5% | 87.3% | 35.1% | 78.9% | 1.72% | 8.84% | 15.6% | 65.7% | -3.29%
10 | COc1cc(N2CCN(C(C)C)CC2)ccc1Nc1nc(Nc2ccc(F)cc2C(N)=O)c2cc[nH]c2n1 | 3.58% | -0.24% | 1.64% | 1.72% | 2.38% | 1.19% | 2.15% | 1.11% | 2.74% | -0.7% | 7.02% | 0.29% | 1.6% | 3.76% | 3.4% | 88.3% | 88.8% | -0.12% | 2.78% | 3.89%
11 | CS(=O)(=O)CCNCc1ccc(-c2ccc3ncnc(Nc4ccc(OCc5ccccc5)c(C(F)(F)F)c4)c3c2)o1 | -6.97% | 3.5% | 2.71% | 4.04% | 4.48% | 0.91% | 0.91% | 2.84% | 2.08% | 2.59% | 2.46% | 4.02% | 3.49% | 5.33% | 5.35% | 4.27% | 4.07% | 4.59% | 4.76% | -6%
12 | Fc1ccc(-c2nn3ccccc3c2-c2ccncc2)cc1 | -2% | 1.77% | 2.14% | 1.59% | 4.98% | -1.48% | 8.75% | 0.48% | 6.96% | 0.16% | 4.09% | 1.97% | 4.11% | 1.42% | 9.29% | 0.44% | 1.88% | 3.94% | 7.98% | -2.22%
13 | CNC(=O)c1cc(-c2ccc(F)cc2)cc(-c2ccc(S(=O)(=O)N3CCCC3)cc2)c1N | -8.22% | 2.54% | 2.4% | 3.29% | 3.32% | 0.22% | 0.79% | 1.67% | 1.16% | 2.5% | 2.16% | 3.15% | 4.16% | 3.12% | 5.19% | 1.91% | 2.88% | 2.17% | 3.71% | -5.35%
14 | COc1cc2ncn(-c3cc(OCc4ccccc4C(F)(F)F)c(C(=O)N(C)C)s3)c2cc1OC | -4.14% | 1.36% | 9.93% | 2.27% | 16.3% | 1.09% | 14.9% | 2.35% | 13.2% | -0.89% | 1.37% | 1.14% | 17.4% | 2.99% | 18.7% | 0.27% | 0.78% | 4.85% | 11.8% | -0.33%

— ChEMBL document CHEMBL1961873, “Compounds: GSK PKIS; Assays: Nanosyn kinase panel” (2012)
